Assay outcomes (PubChem)
Compounds with a hit are over-represented: about 7.5% of the library has one in this group of screens.
KinaseGlo FLuc: counter-screen: inhibitors of Kinase-Glo firefly luciferase; Kinase-Glo luciferase, ATP luminescence, 8 min; Q27757; 200,000 compounds, 0.28% hits; Potency, µM (series often up to 38.3 µM), usual class: inhibitors; note: nearly all actives have a fitted effect of over 60% in size
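Substrate mix (final 50 mM imidazole pH 7.2, 50 mM KCl, 7 mM MgCl2, 10 uM ATP, 0.01% Tween 20, 0.05% BSA) plus pin-tool compound, then Kinase-Glo detection mix; 8 min ambient, luminescence read.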
NPC1 promoter act: activates the NPC1 promoter; AID 485313; 320,000 compounds, 2.4% hits; Huh7 NPC1 promoter luciferase reporter, 24 h; Potency, µM (doses to about 9.22 µM), actives largely listed as activators; note: nearly all actives have a fitted effect of over 60% in size
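Stable NPC1-promoter luciferase Huh7 line; cpd (DMSO) 24 h, 37 °C, 5% CO2; Amplite luciferase reagent 10 min RT; luminescence readout. qHTS format.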
SMN2 splice up: enhancers of SMN2 splice variant expression. 210,000 compounds, 2.8% hits. HEK293 SMN2-luciferase splicing reporter, luminescence, 30-36 h. Potency, µM (titrated, usually from 46.1 µM), usual class: activators; note: nearly all actives have a fitted effect of over 55% in size
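qHTS luciferase splicing reporter: luminescence rises when SMN2 exon 7 is included in transfected HEK293 cells. Compound exposure lasted 30-36 h at 37C, with 4.5 mM final sodium butyrate as control, followed by a ONE-Glo read.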
Rab9 prom act: Rab9 promoter activation; Huh7 Rab9 promoter-luciferase reporter, luminescence, 24 h; Potency, µM (series often up to 9.22 µM), most hits filed as activators; 320,000 compounds, 2.8% hits; note: nearly all actives have a fitted effect of over 60% in size
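Luminescence read-out: Huh7 cells stably expressing Rab9-luciferase, treated 24 h with compound at 37 °C, then lysed with luciferase reagent for 10 min at ambient before reading.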
ELG1 genotox: genotoxicity induction in ELG1-luciferase HEK293T cells; HEK293T ELG1-luciferase reporter, luminescence, 16 h; Potency, µM (doses to about 46 µM), actives largely listed as activators; 330,000 compounds, 1.3% hits; note: nearly all actives have a fitted effect of over 60% in size
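Reporter readout depends on ELG1 protein level, which increases with genetic stress. After 16 hr compound exposure at 37 °C, luciferase activity was quantified using ONE-Glo.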
FLuc counter: inhibits or activates purified firefly luciferase, miR-21 counter-screen; purified FLuc, Km substrates, luminescence inhibition; Potency, µM (top dose mostly 57.5 µM), actives largely listed as inhibitors; 360,000 compounds, 6.9% hits; note: nearly all actives have a fitted effect of over 55% in size
Target sequence (P08659 whole entry, looked up): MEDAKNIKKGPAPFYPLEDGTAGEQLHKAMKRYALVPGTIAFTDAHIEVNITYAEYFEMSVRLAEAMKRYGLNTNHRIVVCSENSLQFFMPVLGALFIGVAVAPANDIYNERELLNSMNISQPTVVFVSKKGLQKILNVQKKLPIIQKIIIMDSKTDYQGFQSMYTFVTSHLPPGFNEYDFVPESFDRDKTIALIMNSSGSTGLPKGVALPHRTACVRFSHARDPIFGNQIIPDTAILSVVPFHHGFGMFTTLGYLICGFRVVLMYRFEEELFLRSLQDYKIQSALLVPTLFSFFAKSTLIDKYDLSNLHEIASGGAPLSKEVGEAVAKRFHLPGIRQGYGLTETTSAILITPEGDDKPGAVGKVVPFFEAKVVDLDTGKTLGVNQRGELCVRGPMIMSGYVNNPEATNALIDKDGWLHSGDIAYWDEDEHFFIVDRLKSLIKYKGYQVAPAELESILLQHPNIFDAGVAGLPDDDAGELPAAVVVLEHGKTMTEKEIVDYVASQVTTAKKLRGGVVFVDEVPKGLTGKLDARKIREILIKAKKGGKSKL
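Purified P. pyralis luciferase, 10 nM final, with Km-level 10 uM D-luciferin and 10 uM ATP in 50 mM Tris acetate pH 7.5, 10 mM Mg acetate, 0.01% Tween-20, 0.05% BSA; 6-point qHTS titration about 60 µM downward; luminescence read.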
A number is an active result; 0 = inactive; ? = inconclusive; - = not tested or not shown; [ ] = remark or other dose. Calls come from the whole dose curve; as a rule, active = well fitted curve in the direction sought with a large enough effect; inconclusive = small, poorly fitted or top-dose-only effect, or another doubt; inactive = no such curve, though single readings can be large; an effect the other way counts as inactive or inconclusive.

SMILES	KinaseGlo FLuc	NPC1 promoter act	SMN2 splice up	Rab9 prom act	ELG1 genotox	FLuc counter
CN(Cc1cn(-c2ccccc2)nc1-c1ccc(Cl)cc1)C(=O)CCC(=O)O	0	0	0	0	0	11µM
Cc1cc(C)nc(SC/C=C/c2ccccc2)n1	-	0	-	0	0	?
CCN(CCn1cccn1)C(=O)CCc1nnc(C2(c3ccc(Cl)cc3)CCC2)o1	0	0	-	?	0	17µM
CCOc1ccc(NC(=O)CN2CCCC2c2cccs2)cc1S(=O)(=O)N1CCCCC1 (stereo unspecified)	-	0	-	0	0	-
COc1ccc(CN(C(=O)c2ccc(OCC(C)C)cc2)C2CCS(=O)(=O)C2)cc1 (stereo unspecified)	-	-	0	-	-	0
Cc1cccc(C)c1OCC(=O)Nc1ncn[nH]1	0	0	0	0	0	0
O=C(c1cc(-c2ccc(Br)cc2)n[nH]1)N1CCN(S(=O)(=O)c2ccc(Cl)s2)CC1	-	-	-	-	-	0
CC(O)c1nc2ccccc2n1Cc1nnc(-c2ccc(Cl)cc2)o1 (stereo unspecified)	0	0	0	0	0	17µM
O=C(O)C(Cc1c[nH]c2ccccc12)N1CCS(=O)(=O)CC1 (stereo unspecified)	0	0	0	0	0	0
COc1cccc(/C=C2\SC(=S)N(CC3CCCO3)C2=O)c1 (stereo unspecified)	0	0	0	0	0	10.7µM
CC(=O)N/C(=C\c1ccccc1)C(=O)OCC(=O)N(C)C1CCCCC1	0	0	0	0	0	0
N#Cc1ccccc1NC(=O)COC(=O)c1ccc2c(c1)OCCO2	0	0	0	?	0	19µM
Cc1cc(/C=N/NC(=O)C(=O)NCc2ccccn2)c(C)n1-c1ccccc1	0	0	0	0	?	2.69µM
O=c1oc2cc(Cl)ccc2n1CSc1nc2ccccc2s1	0	?	0	?	14.6µM	8.49µM
Cc1cccc(-c2nnc(NC(=O)c3ccco3)s2)c1	-	2.82µM	-	3.16µM	20.6µM	10.7µM
CCOC(=O)c1c(NC(C)=O)sc(/C(C)=N/Nc2ccc(C(=O)O)cc2)c1C	-	0	-	0	0	0
O=C(OC(C(=O)Nc1cccc(C(F)(F)F)c1)c1ccccc1)C1CCCCC1 (stereo unspecified)	0	0	0	0	0	0
S=C(Nc1nc2c(s1)CCCC2)NC1CC1	-	?	-	2.51µM	?	12µM
CCc1ccc(-c2nc(CSCC(=O)NC3CC3)c(C)o2)cc1	-	0	-	0	0	19µM
CC(NC(=O)Nc1ccc(Cl)cc1)c1ccc2c(c1)OCO2 (stereo unspecified)	-	0	-	0	0	0
CC1=CN2C(=N)/C(=C/c3ccc(Sc4ccc(C)cc4)o3)C(=O)N=C2S1	0	0	0	0	0	19µM
O=C(Nc1nnc(-c2cccs2)s1)c1cccc(F)c1	0	1.8µM	8.9µM	0.89µM	?	?
COc1ccc(OC)c(CCNC(=O)c2csc3c2CCCCC3)c1	-	-	0	-	-	0
Cc1ccc(-c2nn(-c3ccc(F)cc3)c3c2cnc2cc(F)c(F)cc23)cc1	-	-	0	-	-	0
NS(=O)(=O)c1ccc(NC(=O)CSc2nnc(-c3ccc(O)cc3)o2)cc1	-	0	-	0	0	?
SMILES	KinaseGlo FLuc	NPC1 promoter act	SMN2 splice up	Rab9 prom act	ELG1 genotox	FLuc counter
CC(NC(=O)CSc1nnc(-c2cccnc2)n1N)c1ccccc1 (stereo unspecified)	0	0	0	0	0	0
O=c1/c(=C/c2ccc([N+](=O)[O-])cc2)sc2n1CCCN=2	0	2.8µM	0	3.5µM	?	?
CCOC(=O)C1CCCCN1S(=O)(=O)c1csc(C(N)=O)c1 (stereo unspecified)	-	-	-	-	-	0
CC(=O)c1sc2nsc(SCCN3CCOCC3)c2c1N	-	0	-	0	0	0
COc1ccc(-c2n[nH]c3c2cnc2ccc(F)cc23)cc1	-	-	-	-	-	0
C=CCn1c(SCc2c(Cl)cccc2Cl)nnc1-c1cccnc1	0	0	0	0	0	0
O=C(NNC(=S)Nc1ccccc1)NNC(=S)Nc1ccccc1	0	0	0	0	0	0
COc1ccc(-c2nc3sc(CCNC(=O)c4cc(OC)c(OC)c(OC)c4)c(C)n3n2)cc1	-	-	-	-	-	10.7µM
COc1ccc(Cl)cc1NC(=S)NCc1ccco1	0	0	0	0	0	0
CC(C)CC(CO)N1CCN(C(=O)c2ccc(C(C)(C)C)cc2)CCC1=O (stereo unspecified)	0	0	0	0	0	0
COc1ccccc1NCC(=O)N/N=C/C=C/c1ccccc1	0	0	0	0	0	27µM
Cc1cc(C)c(NC(=O)c2cc(CN3CCOCC3)on2)c(C)c1	-	-	-	-	-	0
COC(=O)CSc1cnc2ccccc2n1	0	-	0	-	-	0
CC(=O)c1c(C)[nH]c(C(=O)CSc2ccc(F)cc2)c1C	-	?	-	0	0	13µM
C=CCc1cccc2cc(-c3nc4ccc(C)cc4[nH]3)c(=O)oc12	-	-	-	-	-	0
COc1ccc(NC(=O)COC(=O)CCCOc2ccc(Cl)cc2Cl)cc1Cl	0	0	0	0	0	15.1µM
Fc1ccc(NC(=S)N2N=CCC2c2ccccc2)cc1 (stereo unspecified)	0	0	0	0	23.1µM	?
O=C(NCc1cccc(F)c1)C1CCN(c2nc3ccccc3nc2C(F)(F)F)CC1	-	-	-	-	-	0
CC(=O)c1c(C)[nH]c(C(=O)Nc2nc(-c3ccccc3)c(C)s2)c1C	-	?	-	?	0	3µM
C[C@H](CO)N1C[C@H](C)[C@@H](CN(C)Cc2ccc3c(c2)OCO3)Oc2c(NS(=O)(=O)c3cn(C)cn3)cccc2C1=O	-	-	-	-	0	-
Cn1c(/C=N/Nc2nc3ccccc3[nH]2)nc2ccccc21	0	?	4µM	3.5µM	1.2µM	1.5µM
COc1ccc(NC(=O)C2CC(=O)N(Cc3ccco3)C2)cc1Cl (stereo unspecified)	-	0	-	0	0	0
c1ccc(CNc2ncnc3c2oc2ccccc23)nc1	0	0	0	0	0	19µM
O=C(COc1ccc2oc(-c3ccco3)cc(=O)c2c1)N1CCCCC1	0	0	0	0	0	17µM
Cc1ccc(C(=O)c2c3ccccc3[n+]([O-])n2CCC(N)=O)cc1	-	0	-	0	0	?
SMILES	KinaseGlo FLuc	NPC1 promoter act	SMN2 splice up	Rab9 prom act	ELG1 genotox	FLuc counter
O=C(c1ccco1)N1CCN(C(=O)c2cnn(-c3ccc(Cl)cc3)c2C2CCNCC2)CC1	-	0	-	0	0	0
CC(N=Cc1c(O)c2ccccc2oc1=O)C(=O)O (stereo unspecified)	0	0	0	0	0	0
COCCN1C(=O)N[C@@H](c2cccs2)C(C(C)=O)=C1C	0[7.66 µM]	-	0[9.22 µM]	-	-	-
Cc1ccc(-c2noc(CN3CCOCC3)n2)cc1	0	3.2µM	?	2.8µM	?	17µM
COc1cccc(C2=NOC(C(=O)N3CCOCC3)C2)c1 (stereo unspecified)	0	3.55µM	0	?	?	19µM
O=C(Nc1ccc2nc(-c3ccccn3)[nH]c2c1)C1CCCCC1	0	?	11µM	?	21µM	5.4µM
Cc1ccc(N=Nc2c(N)[nH]n3c(=O)cc(C)nc23)cc1	0	0	0	0	0	17µM
N#CCCN/N=C(/Cc1nc2ccccc2[nH]1)c1ccc(Cl)cc1	0	0	14.1µM	?	?	26.9µM
COc1ccc(-c2cc(-c3cccs3)c(C#N)c(SCC(=O)NCc3ccco3)n2)cc1	0	0	0	0	?	12µM
COc1ccccc1N1Cc2ccc(OC)c(OC)c2C1=O	-	0	-	0	0	0
COc1n[nH]c(C(=O)Nc2nc3ccccc3s2)c1[N+](=O)[O-]	0	?	11.2µM	?	16.4µM	15.1µM
